Values joined by “and” are separate entries in the source; they are usually repeats but may differ in a detail not shown here. Equal entries are not always repeated. Results filed as inconclusive are left out. Active and inactive are the calls of the source. Unless noted, calls follow the shape of the full dose curve.

The results in this text go back to PubChem BioAssay (NCATS).

Test [1] is described as follows: Cell Viability - BJ (AID 421).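 Also: potency is read from the fitted curve at half-maximal effect; cells exposed to compound for 40 hours at 37 °C before readout.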 The conditions noted are these: BJ fibroblast viability, qHTS. In short, it runs like this: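 Luminescent ATP signal (CellTiter-Glo, 20 min at room temperature) served as the read-out of viable BJ cells after 40 hours of compound treatment. Responses were scaled between DMSO and 100 uM tamoxifen, and AC50 values were obtained by Hill modeling.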

Test [2] is described as follows: Cell Viability - SH-SY5Y (AID 544; active = well fitted curve in the direction sought with a large enough effect; an effect the other way counts as inactive or inconclusive;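 also: 0% = DMSO alone and -100% = 100 µM tamoxifen; nearly all actives have a fitted effect of over 55% in size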). The note with it: SH-SY5Y neuroblastoma cell viability; viability change, negative = cytotoxic: at 92.2 µM (top of the series). In short, it runs like this:
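Luminescent ATP read-out (CellTiter-Glo) measures loss of viable SH-SY5Y neuroblastoma cells after 40 hr compound exposure at 37 °C. AC50 values derive from standard Hill modelling of qHTS concentration-response data.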

Test [3] can be described thus: Cellular Toxicity (caspase-3) N2a (AID 665; active = well fitted curve in the direction sought with a large enough effect; an effect the other way counts as inactive or inconclusive;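 also: compound exposure lasted 16 h at 37 °C before readout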). The note with it: N2a cells, luminescence, normalized: DMSO 0%, 10 µM staurosporine 100%; at 92.2 µM (top of the series). In short, it runs like this: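 N2a cells, 1500/well, 5 h settle at 37 °C; cpd 16 h, 37 °C; Caspase-Glo 3/7, 1 h RT; luminescence. Norm: DMSO = 0, 10 uM staurosporine = 100%. AC50, Hill fit.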
The nature of test [4]: qHTS Assay for Identification of Small Molecule Inducers of Hypoxia Response (AID 2120; active = well fitted curve in the direction sought with a large enough effect in the signal ratio, with a control signal flat, not every such curve was filed as active; the % refers to the signal ratio; also: 0% is about no effect). In short, it runs like this:
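ME-180 HRE-bla cells plated in Opti-MEM/0.5% dialyzed FBS, rested 4-5 h, then dosed with compound titrations by pin tool. After 17 h at 37 degrees C, CCF4 dye loaded 2.5 h at RT; 460/530 nm ratio gave %Activity and AC50.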

In test [5] the target is Bile acid receptor (Homo sapiens) (UniProt Q96RI1). Put plainly: qHTS assay for small molecule antagonists of farnesoid X receptor signaling (AID 588526). Also: % is scaled to controls: 0 for no effect and ±100 for the full control effect. In short, it runs like this: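 Antagonist mode: titrated compounds tested against chenodeoxycholic acid stimulation (normalized to 50 uM CDCA and DMSO) in GeneBLAzer HEK293T cells for 16 h. Beta-lactamase read by CCF4 fluorescence; IC50 from Hill fits.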

For test [6] the target is unchanged. Put plainly: qHTS assay for small molecule agonists of farnesoid X receptor signaling (AID 588527).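 Also: 0% = vehicle basal and 100% = reference agonist.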 The note with it: HEK293T FXR-UAS-bla, beta-lactamase ratio, 16 h; stronger effect = higher value. In short, it runs like this: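 FXR-UAS-bla HEK293T, 10% dialyzed FBS; cpds up to 92 uM titration, 16 h 37 C; CCF4 dye 2 h RT; fluorescence. Normalized to chenodeoxycholic acid 100 uM (100%) and DMSO (0%); Hill fit gives EC50, efficacy.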

Test [7] addresses Vitamin D3 receptor (Homo sapiens) (UniProt P11473). Put plainly: qHTS assay for small molecule antagonists of vitamin D receptor signaling (AID 588541).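 Also: receptor activated by calcitriol during compound treatment; % is scaled to controls: 0 for no effect and ±100 for the full control effect.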 In short, it runs like this: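 VDR-UAS-bla HEK293T cells in 2% charcoal-stripped FBS were stimulated with 1-alpha,25-dihydroxyvitamin D3 (3 nM final) plus compound for 16 h at 37 C. The beta-lactamase CCF4 readout was normalized to 50 nM agonist and DMSO, and Hill fits gave IC50.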

The target is the same in test [8]. The experiment in a line: qHTS assay for small molecule agonists of vitamin D receptor signaling (AID 588543).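 Also: 0% = DMSO basal and 100% = reference agonist control.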 In short, it runs like this:
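qHTS in agonist mode: compound titrations stimulate a VDR-driven β-lactamase reporter in HEK293T cells over 16 h at 37 °C. Response normalized to 50 nM 1α,25-dihydroxyvitamin D3 = 100%, DMSO = 0%; Hill fitting gives EC50 and maximal response.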

The nature of test [9]: qHTS assay for small molecule activators of the nuclear factor-kappa B (NF-kB) signaling pathway (AID 651749; active = well fitted activation curve with a large enough effect in the signal ratio; the % refers to the signal ratio; also: % of control where 0% means no effect). The conditions noted are these: NF-kB-bla ME-180 cells, beta-lactamase FRET ratio, 16 h; activation: stronger effect = higher value. In short, it runs like this:
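NF-kB-bla ME-180 cells carrying a beta-lactamase reporter under an NF-kB response element, 2,000 cells/well, exposed to compound for 16 hr at 37C; FRET-based beta-lactamase fluorescence read-out of pathway activation.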

The nature of test [10]: qHTS assay for small molecule disruptors of the mitochondrial membrane potential - 5 hr assay (AID 651755). Also: % is scaled to controls: 0 for no effect and ±100 for the full control effect; nearly all actives have a fitted effect of over 40% in size. In short, it runs like this:
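HepG2 cells (2,000/well), attached overnight, exposed to compound 5 hr at 37C, then Mito-MPS dye 30 min. Fluorescence read for monomers (490/535 nm) and aggregates (540/590 nm).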

A short description of test [11]: qHTS assay for small molecule activators of the human pregnane X receptor (PXR) signaling pathway (AID 720659; call rule not given here; also: 0% is about no effect).
The nature of test [12]: Cell Viability - LYMP2-017 (AID 972; active = well fitted curve in the direction sought with a large enough effect; an effect the other way counts as inactive or inconclusive;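 also: cells exposed to compound for 24 hours at 37 °C; % is scaled to controls: 0 for no effect and ±100 for the full control effect; nearly all actives have a fitted effect of over 55% in size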). In short, it runs like this: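 2500 cells/well, 5 h 37 C; cpd 24 h 37 C in complete medium; CellTiter-Glo, 30 min RT; luminescence (ATP). AC50 via Hill fit, qHTS.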
A short description of test [13]: qHTS assay for small molecule antagonists of peroxisome proliferator-activated receptor delta signaling (AID 588535).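 Also: cells co-treated with a PPAR-delta agonist as stimulator during compound exposure.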 The conditions noted are these: HEK293T PPARd-UAS-bla, beta-lactamase FRET ratio, 18 h; 460 nm channel. In short, it runs like this:
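Antagonist-mode beta-lactamase reporter (GeneBLAzer PPAR-delta-UAS-bla) in HEK293T cells, 2% charcoal/dextran FBS, 4000 cells/well. Compound titrations, 18 h at 37 C; CCF4 ratio read, IC50 and efficacy from Hill fits.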

Test [14] can be described thus: qHTS assay for small molecule agonists of the antioxidant response element (ARE) signaling pathway (AID 651741; active = well fitted activation curve with a large enough effect in the signal ratio; the % refers to the signal ratio; also: % of control where 0% means no effect). In short, it runs like this:
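CellSensor ARE-bla HepG2 cells (2,000/well) carrying ARE-driven beta-lactamase, exposed 16 h at 37 C. LiveBLAzer B/G FRET substrate added for 2 h at room temperature; fluorescence intensity read.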

Test [15] in a line: KB-8-5-11 P-gp reporter qHTS against the NCATS DSHEA and TCM libraries (AID 1919977; active = well fitted curve in the direction sought with a large enough effect; an effect the other way counts as inactive or inconclusive; also: 0% is about no effect). In short, it runs like this:
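Cells were seeded, allowed ~4 h to attach, dosed by pin tool (substance titrations), incubated ~72 h at 37C, then lysed with CellTiter-Glo for 30 min at room temperature before luminescence reading.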

Test [16] in a line: Cell Viability - LYMP1-003 - Assay at 40 hr (AID 964; active = well fitted curve in the direction sought with a large enough effect; an effect the other way counts as inactive or inconclusive; also: % is scaled to controls: 0 for no effect and ±100 for the full control effect; nearly all actives have a fitted effect of over 60% in size). In short, it runs like this:
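Cells were seeded at 2500 per well and incubated 5 hr at 37 C. Compounds were added across a concentration series and left 40 hr at 37 C. CellTiter-Glo was added for 30 min at room temperature before luminescence reading.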

For test [17], the target named is Thyroid hormone receptor beta (Homo sapiens) (UniProt P10828). The experiment in a line: qHTS assay for small molecule agonists of thyroid hormone receptor beta signaling (AID 588545). In short, it runs like this:
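Agonist-mode beta-lactamase reporter assay, HEK 293 cells, 2% charcoal/dextran FBS; cells plated 4 hrs, compound 18 hrs at 37 C, CCF4 2 hrs RT. Normalized to 10 nM T3 (100%) and DMSO (0%); Hill fit gives EC50, efficacy.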

Test [18] has as its target Retinoic acid receptor RXR-alpha (Homo sapiens) (UniProt P19793). The experiment in a line: qHTS assay for small molecule antagonists of retinoid X receptor alpha signaling (AID 588546; active = well fitted inhibition curve with a large enough effect in the signal ratio, with a control signal flat, not every such curve was filed as active; the % refers to the signal ratio; also: % is scaled to controls: 0 for no effect and ±100 for the full control effect). The note with it: HEK293T RXRa-UAS-bla, beta-lactamase ratio, antagonist mode. In short, it runs like this: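 Beta-lactamase reporter inhibition, read as CCF4 fluorescence ratio (ex 405, em 460/530 nm) after 2 h at RT. HEK293T UAS-bla cells, 2500/well, were stimulated with 9-cis-RA at 500 or 100 nM final alongside test compound for 18 h at 37 C.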

Test [19] in a line: qHTS assay for small molecule agonists of the antioxidant response element (ARE) signaling pathway measured by Nrf2-dependant transcriptional activity - cell viability counter screen (AID 720653; active = well fitted curve in the direction sought with a large enough effect in the repeat runs; an effect the other way counts as inactive or inconclusive; also: % is scaled to controls: 0 for no effect and ±100 for the full control effect). The note with it: ARE-bla HepG2 viability, CellTiter-Glo ATP luminescence, 16 h; stronger effect = lower value. In short, it runs like this: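 ARE-bla HepG2 cells treated with compounds for 16 h at 37C; this counter screen measures viability as intracellular ATP by CellTiter-Glo luminescence after 30 min at room temperature.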

The nature of test [20]: Cell Viability - LYMP2-009 (AID 968; active = well fitted curve in the direction sought with a large enough effect; an effect the other way counts as inactive or inconclusive;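 also: cells exposed to compound for 24 h at 37 °C; 0% = DMSO alone and the full-kill end = tetraoctylammonium bromide at 92 µM; nearly all actives have a fitted effect of over 55% in size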).

Thyroid hormone receptor beta (Homo sapiens), sequence (P10828 whole entry, looked up): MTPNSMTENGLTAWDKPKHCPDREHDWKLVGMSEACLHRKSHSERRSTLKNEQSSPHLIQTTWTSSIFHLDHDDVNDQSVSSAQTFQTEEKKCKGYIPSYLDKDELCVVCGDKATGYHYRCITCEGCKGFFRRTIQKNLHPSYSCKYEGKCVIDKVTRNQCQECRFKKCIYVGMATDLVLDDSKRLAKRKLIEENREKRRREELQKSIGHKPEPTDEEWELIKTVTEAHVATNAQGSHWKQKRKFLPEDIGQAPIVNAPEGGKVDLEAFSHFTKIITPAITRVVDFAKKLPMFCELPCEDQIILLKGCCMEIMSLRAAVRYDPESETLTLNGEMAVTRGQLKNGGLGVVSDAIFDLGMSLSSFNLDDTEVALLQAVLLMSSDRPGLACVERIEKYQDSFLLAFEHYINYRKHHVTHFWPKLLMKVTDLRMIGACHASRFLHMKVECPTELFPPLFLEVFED
Bile acid receptor (Homo sapiens), sequence (Q96RI1 whole entry, looked up): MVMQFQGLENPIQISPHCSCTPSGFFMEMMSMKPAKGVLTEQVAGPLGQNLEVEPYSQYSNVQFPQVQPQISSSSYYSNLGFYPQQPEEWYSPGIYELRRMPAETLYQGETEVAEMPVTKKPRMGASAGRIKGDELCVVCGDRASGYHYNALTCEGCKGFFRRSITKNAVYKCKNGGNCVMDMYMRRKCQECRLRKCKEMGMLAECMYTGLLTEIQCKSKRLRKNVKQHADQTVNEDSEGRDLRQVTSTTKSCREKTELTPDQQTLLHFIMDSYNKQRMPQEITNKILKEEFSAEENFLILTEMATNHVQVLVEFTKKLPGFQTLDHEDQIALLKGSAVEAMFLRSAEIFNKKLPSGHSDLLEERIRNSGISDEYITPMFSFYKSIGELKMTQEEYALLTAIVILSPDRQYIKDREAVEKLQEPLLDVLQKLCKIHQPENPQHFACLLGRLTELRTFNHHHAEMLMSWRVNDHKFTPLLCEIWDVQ
Retinoic acid receptor RXR-alpha (Homo sapiens), sequence (P19793 whole entry, looked up): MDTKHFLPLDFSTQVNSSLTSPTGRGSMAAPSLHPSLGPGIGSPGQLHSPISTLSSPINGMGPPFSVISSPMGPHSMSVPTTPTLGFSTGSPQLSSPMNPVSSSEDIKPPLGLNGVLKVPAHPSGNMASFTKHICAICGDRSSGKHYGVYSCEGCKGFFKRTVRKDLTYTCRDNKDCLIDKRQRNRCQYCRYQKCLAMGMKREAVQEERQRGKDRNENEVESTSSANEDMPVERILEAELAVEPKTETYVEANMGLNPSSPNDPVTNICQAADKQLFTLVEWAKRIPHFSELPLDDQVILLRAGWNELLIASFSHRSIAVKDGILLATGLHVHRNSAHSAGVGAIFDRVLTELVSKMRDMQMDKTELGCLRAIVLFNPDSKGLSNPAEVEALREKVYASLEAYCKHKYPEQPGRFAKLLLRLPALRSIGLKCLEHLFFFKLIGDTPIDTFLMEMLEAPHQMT
Vitamin D3 receptor (Homo sapiens), sequence (P11473 whole entry, looked up): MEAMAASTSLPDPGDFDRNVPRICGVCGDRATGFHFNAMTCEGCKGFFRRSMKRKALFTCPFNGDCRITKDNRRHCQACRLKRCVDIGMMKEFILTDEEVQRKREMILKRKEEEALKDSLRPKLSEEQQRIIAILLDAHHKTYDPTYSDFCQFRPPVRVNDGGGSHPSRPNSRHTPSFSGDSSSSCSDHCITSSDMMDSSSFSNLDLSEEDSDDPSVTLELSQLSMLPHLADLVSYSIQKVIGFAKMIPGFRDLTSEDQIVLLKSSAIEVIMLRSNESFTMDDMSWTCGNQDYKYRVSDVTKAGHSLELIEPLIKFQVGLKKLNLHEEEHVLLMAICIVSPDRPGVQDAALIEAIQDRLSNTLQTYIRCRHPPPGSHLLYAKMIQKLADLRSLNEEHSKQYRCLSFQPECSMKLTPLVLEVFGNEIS

As for `CCCC(=O)Cl`, the Potency in test [1] is > 92 µM (inactive). Moreover, the Potency result in test [2] and in test [10] was “inactive” throughout. For the same molecule, in test [3], the caspase-3 activation is 4.05% (inactive). The outcome in test [4], in test [5], in [7], in [8] and in test [11] was inactive. Also, the activation in test [6] is 0.327% (inactive); in test [9] it was -0.622% (inactive).
Regarding `C=CC(=O)OCC`, in test [1], the Potency is > 92 µM (inactive). Moreover, the Potency result in test [12], in test [14] and in test [10] was “inactive” throughout. In addition, the outcome in [4], in [5] and in [11] was inactive. The activation in [6] is -1.2% (inactive). Moreover, in [13], the max response was 26.1%.
For the molecule `C[C@@H]1O[C@@H](OC[C@H]2OC(Oc3c(-c4ccc(O)c(O)c4)oc4cc(O)cc(O)c4c3=O)[C@H](O)[C@@H](O)[C@@H]2O)[C@H](O)[C@H](O)[C@H]1O` (some centres undefined), in [15], the Potency entry was “inactive”.
`CCOP(=S)(OCC)Oc1ccc([N+](=O)[O-])cc1`: the Potency in [1] is > 92 µM (inactive). Further, in [3], the caspase-3 activation is -4.19% (inactive) and -4.51% (inactive). Moreover, the Potency entry in test [16], in [12], in [14] and in test [10] was “inactive” throughout. Besides, the outcome in [4] and in [17] was inactive. Besides, the max response was 12.5% and -2.14% in test [13]; 10.9% (inactive) and -20.1% (inactive) in test [18]; -2.59% (inactive) and 6.4% (inactive) and 13.8% (inactive) in [19]. The activation in test [9] is -1.46% (inactive) and -0.889% (inactive) and 0.819% (inactive).
Take `O=NN(c1ccccc1)c1ccccc1`: in test [1], the Potency was > 92 µM (inactive). In test [3], the caspase-3 activation was 0.181% (inactive). Also, the Potency result in test [16], in test [20] and in test [10] was “inactive” in each case. The result in test [4], in test [5] and in test [11] was inactive. In [6], the activation was -0.746% (inactive) and 1.47% (inactive). Besides, the max response in test [13] is 35.3%; in test [18], -2.47% (inactive) and 4.6% (inactive); in test [19], -4.67% (inactive) and 8.95% (inactive).
`COc1ccc(N)cc1`: in test [1], the Potency is > 92 µM (inactive). In addition, the result in test [4], in [17] and in test [11] was inactive. Also, the max response is 35% in test [13]; 6.52% (inactive) and -14.8% (inactive) in test [19].
Take `ClC(Cl)=C(Cl)C(Cl)=C(Cl)Cl`: in test [1], the Potency was > 92 µM (inactive). Further, in [3], the caspase-3 activation was -2.34% (inactive). Further, the result in [4] and in [11] was inactive. For the same molecule, the max response in [13] is -24.7% and -5.61%; in test [19], 5.78% (inactive) and -15% (inactive). For the same molecule, the Potency entry in test [14] is “inactive”.
In the case of `CCCCCCCC(=O)Cl`, the Potency entry in test [2], in test [16] and in test [12] was “inactive” throughout. In addition, the caspase-3 activation in [3] is -0.621% (inactive). Also, the outcome in [4], in test [5], in test [17] and in test [11] was inactive. Besides, the activation in test [6] was 0.289% (inactive); in [9], -0.835% (inactive). Moreover, the max response in test [18] was 17.7% (inactive).
